The list is not random: actives were taken first. Their share in the collection is about 5.4%.
p53 reactivation: re-activators of mutant p53; Potency, µM (doses to about 92.2 µM), without a hit: at the top dose activity change, positive = activation, usual class: activators; 0.063% of 320,000 active; H1299 p53-A138V BP100-luciferase reporter, luminescence, 24 h; also: potency is read from the fitted curve at half-maximal effect; % of control where 0% means no effect; nearly all actives have a fitted effect of over 45% in size
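H1299 (p53-null), stable ts p53-A138V + BP100-Luc; 1000 cells/well, Opti-MEM/10% FBS; cpd 4 pt, 1:5; 24 h, 37 deg C, 5% CO2; detection reagent 10 min RT; luminescence.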
Six1-Eya2 blk: inhibitors of human Six1/Eya2 interaction; Q15475+O00167; AlphaScreen GST-Six1/His-Eya2 binding, biochemical; stronger effect = lower value; 0.56% of 360,000 active; AID 651725; activity change, % (no concentration beside the values); in the data active = activity change below about -65%; inconclusive = mostly about -30% to -63%; also: % is scaled to controls: 0 for no effect and ±100 for the full control effect
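AlphaScreen with GST-Six1 and His-Eya2 (5X mix: 250 nM and 500 nM), glutathione donor and nickel acceptor beads; buffer 50 mM Tris pH 8.0, 300 mM NaCl, 1 mM TCEP; 1 h at 37 C in the dark.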
RORg inh: ROR gamma (mouse) transcription inhibition | Drosophila S2 Gal4-RORgamma UAS-luciferase reporter, 20 h | Potency, µM (highest dose often 53.6 µM), without a hit: top-dose activity change, negative = inhibition, hits mostly inhibitors | 5.4% of 310,000 active | AID 2551; also: potency is read from the fitted curve at half-maximal effect; % is scaled to controls: 0 for no effect and ±100 for the full control effect; nearly all actives have a fitted effect of over 60% in size
Target sequence (P51450 whole entry, looked up, the tested form may be a part): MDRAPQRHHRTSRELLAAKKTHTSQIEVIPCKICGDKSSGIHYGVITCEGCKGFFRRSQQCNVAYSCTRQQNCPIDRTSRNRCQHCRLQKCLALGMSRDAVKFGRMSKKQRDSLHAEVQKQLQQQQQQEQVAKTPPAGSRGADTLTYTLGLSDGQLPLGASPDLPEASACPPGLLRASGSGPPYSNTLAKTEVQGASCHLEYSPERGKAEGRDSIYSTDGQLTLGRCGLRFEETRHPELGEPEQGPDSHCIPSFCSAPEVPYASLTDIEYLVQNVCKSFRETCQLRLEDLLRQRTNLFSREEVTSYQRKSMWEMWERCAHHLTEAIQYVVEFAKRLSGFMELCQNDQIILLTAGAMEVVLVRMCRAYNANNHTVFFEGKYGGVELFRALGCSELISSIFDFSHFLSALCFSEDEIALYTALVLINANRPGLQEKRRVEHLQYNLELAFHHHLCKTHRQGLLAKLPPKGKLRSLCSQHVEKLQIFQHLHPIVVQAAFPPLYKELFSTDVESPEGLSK
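Luciferase reporter read in Schneider cells carrying Gal4-RORγ (mouse) and UAS-Photinus luciferase; cells given compound 1 h before 700 uM copper sulfate induction, then incubated 20 h at ambient temperature.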
Gal4-VP16 FLuc: counter-screen for ROR gamma inhibitors: Gal4-VP16 reporter | Potency, µM (doses to about 53.6 µM), inactives show top-dose activity, negative = inhibition, most hits filed as inhibitors | 3.5% of 310,000 active | Drosophila S2 Gal4-VP16 UAS-luciferase, luminescence, 20 h;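 also: Gal4-VP16 expression switched on by copper sulfate through the metallothionein promoter; potency is read from the fitted curve at half-maximal effect; % is scaled to controls: 0 for no effect and ±100 for the full control effect; nearly all actives have a fitted effect of over 50% in size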
CtBP-E1A inh: CtBP/E1A binding inhibition; activity change, % (test concentration not listed); AID 651724; AlphaScreen GST-E1A/His-CtBP binding, 1536-well; stronger effect = lower value; 0.49% of 340,000 active; in the data active = activity change below about -65%; inconclusive = mostly about -30% to -63%; also: % is scaled to controls: 0 for no effect and ±100 for the full control effect
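AlphaScreen with 125 nM GST-E1A and 125 nM His-CtBP (5X stocks) in Tris pH 8.0, 300 mM NaCl, BSA, Tween 20, TCEP. Compounds preincubated 2 h at 37 deg C, then glutathione donor/nickel acceptor beads added for 1 h at 37 deg C in dark.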
Starred values were filed as active, the others as inactive; ? = inconclusive; . = no result given; ! = not confirmed by another sample; [ ] = another dose, or the depositor's remark. Unless noted, calls follow the shape of the dose curve; as a rule, active = well fitted curve in the direction sought with a large enough effect; inconclusive = small, poorly fitted or top-dose-only effect, or another doubt; inactive = no such curve, though single readings can be large; an effect the other way counts as inactive or inconclusive.

SMILES	p53 reactivation	Six1-Eya2 blk	RORg inh	Gal4-VP16 FLuc	CtBP-E1A inh
Cc1cccc(NC(=O)c2nc[nH]c2C(=O)NC[C@@H](C)O)c1	.	-6.6	.	.	-1.3
CC(Nc1ccc(Br)cc1)C(=O)N/N=C/c1ccccc1OCc1ccccc1 (stereo unspecified)	?	-13.9	-3.2%	13.3%	-13.2
O=CN/N=C/c1c(O)ccc2ccccc12	9.0%	-90.8*	0.794µM*	2.82µM*	.
COc1ccc(C/C(N)=N/OC(=O)c2ccc(Cl)cc2)cc1	10.5%	16.1	24.0%	-13.2%	3.8
CNc1cncc(-c2ccc(OC)cc2)n1	.	-1.1	.	.	2.0
Fc1ccc2c(c1)C(c1ccncc1)=NNC(c1ccccc1)=N2	22.4%	-12.3	10µM*	?	-7.6
OC[C@H]1O[C@@H](O[C@@H]2[C@@H](CO)O[C@](O)(CO)[C@H]2O)[C@H](O)[C@@H](O)[C@H]1O	.	.	5.8%	-19.8%	.
CC(=O)c1ccc(NC(=O)C2CCCC2)cc1	.	6.6	9.9%	15.2%	-6.4
C(=N\Nc1nc(-c2ccccc2)cs1)/c1ccncc1	2.8%	3.9	1.9%	27.7%	-5.8
COc1cccc2cc(C(C)N(CCCN3CCOCC3)C(=S)Nc3cccc(C)c3C)oc12 (stereo unspecified)	2.7%	10.5	11.2µM*	-8.2%[10 µM]	-7.2
CC(C)(C)c1ccc(C(=O)NNC(=S)NCC2CCCO2)cc1 (stereo unspecified)	6.1%	0.3	3.98µM*	?	-3.6
Cc1oc(C(C)(C)C)cc1C(=O)NCc1ccc2c(c1)OCO2	-2.2%	0.0	?	?	-1.5
COc1ccc(/C=C2\SC(=O)N(CCCC(=O)Nc3cc(Cl)ccc3C(=O)O)C2=O)cc1	-13.8%	-8.5	.	.	-19.1
O=C(Nc1ccc(-c2nc3cccnc3s2)cc1)C1CCCO1 (stereo unspecified)	.	-3.0	17.8µM*	11.2µM*	-9.9
COc1ccc(-c2n[nH]c(C)c2-c2ccc(Cl)cc2)c(O)c1	-5.2%	-1.3	3.98µM*	7.08µM*	0.7
CCC(NC(=S)NCc1ccc(F)cc1)c1ccc(C)cc1 (stereo unspecified)	2.0%	-5.1	2.82µM*	3.16µM*	-0.2
CCCC(=O)Nc1ccc(S(=O)(=O)N2CCCC2)cc1	-1.5%	-0.2	16.3%	10.5%	-13.4
O=C(O)COc1ccccc1C(Nc1ccccn1)c1cc(Cl)c2cccnc2c1O (stereo unspecified)	8.7%	?	?	-1.8%	-84.8*
CCCC/C=C/C(NC(=O)Oc1cccc(C(F)(F)F)c1)c1ccccc1 (stereo unspecified)	.	.	25.5%	-5.7%	.
CC[C@@H](C)[C@H](NC(=O)C1CCN(C(=O)[C@@H](NS(=O)(=O)c2ccc(C)cc2)C(C)C)CC1)C(=O)O	-3.7%	11.3	14.9%	-2.0%	-1.9
COc1ccccc1Nc1nnc(SCC(=O)NC(=O)Nc2ccc3c(c2)OCCO3)s1	1.9%	0.9	-11.5%[10 µM]	-4.1%	0.4
Cc1cc(C)cc(NC(=O)COC(=O)CN=C2NS(=O)(=O)c3ccccc32)c1	3.0%	-19.5	6.2%	-7.2%	.
COC(=O)c1ccc(/C=N/NC(=O)C(=O)NCC2CCCO2)cc1 (stereo unspecified)	1.3%	-3.2	26.6%	-0.1%	1.9
COc1ccc(/C=N/NC(=S)NCC2CCCO2)cc1 (stereo unspecified)	-2.7%	4.4	2.82µM*	11.2µM*	8.2
CCSc1cc(C2C(C#N)=C(N)OC(C)=C2C(=O)OC)c(C)o1 (stereo unspecified)	-21.7%	-1.1	12.6µM*	-2.5%	0.8
SMILES	p53 reactivation	Six1-Eya2 blk	RORg inh	Gal4-VP16 FLuc	CtBP-E1A inh
O=C1CSC(=S)N1c1cccc(O)c1	11.0%	5.3	12.6µM*	-5.8%	0.9
Cc1ccc(C(C)NC(=S)NCc2ccc(F)cc2)cc1C (stereo unspecified)	-8.0%	-5.1	3.55µM*	5.01µM*	-1.1
Cc1c(CCC(=O)N[C@@H](CC(C)C)C(=O)O)c(=O)oc2cc3oc4c(c3cc12)CCCC4	-7.1%	0.8	0.631µM*	?	.
CCN(CC(=O)Nc1cccc(S(=O)(=O)N2CCCC2)c1)CC(=O)Nc1ccccc1OC	-0.5%	0.5	11.2µM*	-3.4%	-1.3
Oc1ccc(/C=N/Nc2ccc(Cl)nn2)c(O)c1O	3.5%	-95.3*	-25.4%	-2.8%	.
O=S(=O)(c1ccc(NC(=S)Nc2ccccc2)cc1)N1CCOCC1	-8.9%	-3.4	?	-7.1%	-8.9
O=C(CN(Cc1ccco1)C(=O)c1ccc(F)cc1)Nc1ccccc1Br	0.8%	-15.9	.	.	-0.2
O=C(NCC1CCCO1)c1cc2cc(Cl)ccc2[nH]1 (stereo unspecified)	.	15.4	.	.	0.0
Cc1cc(NC(=O)c2cccc(COc3ccc(Br)cc3)c2)no1	19.5%	1.7	7.08µM*	?	8.9
CCOc1ccc(N=C(NN)c2ccc3ccccc3n2)cc1	?	13.2	10µM*	?	-23.1
COc1ccccc1CNc1ccnc(-c2ccc(N(C)C)cc2)n1	.	.	?	14.1µM*	.
COc1ccc(CCCc2n[nH]c(=S)o2)cc1	-1.4%	5.5	12.6µM*	4.6%[10 µM]	7.8
Cc1ccc(-n2ncc3c(NNC(=O)Cc4ccccc4)ncnc32)cc1	21.7%	3.8	12.6µM*	?	3.3
Cc1ccc(-n2nc3ccc(NC(=S)NC(=O)/C=C/c4ccco4)cc3n2)cc1	2.5%	-9.6	3.16µM*	?	-14.5
COc1ccccc1-c1cn[nH]c1-c1ccc(O)cc1O	-2.0%	3.4	?	?	-1.5
CCC(C)(C)c1ccc(Oc2ccc(N)cc2)cc1	-10.2%	-15.7	-12.7%	7.94µM*	2.6
COc1cc(C)c(S(=O)(=O)NOCc2ccccc2)c(C)c1C	.	1.4	8.0%	-16.3%	.
COc1cc2nc(N3CCN(C(=O)[C@@H]4COc5ccccc5O4)CC3)nc(N)c2cc1OC	.	.	5.2%[16.9 µM]	-8.4%[17 µM]	.
CCCNC(=O)C1(C)CCN(C(=O)c2cccnc2Oc2ccccc2)C1 (stereo unspecified)	.	8.8	.	.	-5.9
CCOc1cc(/C=N/Nc2nc(Nc3ccccc3)nc(N3CCCCC3)n2)ccc1OCC(=O)O	8.6%	-6.6	4.47µM*	?	-7.3
O=C(Nc1cccc(Oc2ccc(C(=O)O)c(C(=O)O)c2)c1)c1ccc(-c2ccccc2)cc1	-0.4%	-28.5	?	?	-9.3
Cn1c(CCc2ccccc2)n[nH]c1=S	2.3%	18.4	12.6µM*	-2.9%	-2.3
O=C(OCC(=O)N1CCCCC1)c1cc2ccccc2cc1O	?	-1.0	6.3%	-16.0%	-0.5
CC(Oc1ccc(Br)cc1)C(=O)N1CCc2ccccc21 (stereo unspecified)	-16.2%	10.8	12.4%	3.2%	9.0
CC(OC(=O)c1ccc(S(=O)(=O)N2CCCCC2)cc1)C(=O)NC1CCCCC1C (stereo unspecified)	27.5%	2.5	12.3%	5.0%	23.2
CCc1nnc(SCC(=O)N2CCCc3ccccc32)nc1CC	-3.6%	-2.1	0.5%	9.1%	4.7

Screening results (PubChem)
